About 760 (16%) of roughly 4,700 compounds were called active. The list is a sample of the results. Values without a mark were called inactive.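 How the source made its calls: active means inhibition above a cutoff derived from the DMSO control wells (cut at about 28% in these data); inactive means the rest.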
The molecules below were run against Microphthalmia-associated transcription factor (Homo sapiens) (UniProt O75030) (assay: blockers of human MITF dimerization – biochemical, AlphaScreen, triplicate, confirmation (AID 1259372)). Conditions: AlphaScreen MITF homodimerization, biotin/His-MITF beads; at 2.6 µM; hits give high values.
Chain of Microphthalmia-associated transcription factor (Homo sapiens) (O75030 whole entry, looked up): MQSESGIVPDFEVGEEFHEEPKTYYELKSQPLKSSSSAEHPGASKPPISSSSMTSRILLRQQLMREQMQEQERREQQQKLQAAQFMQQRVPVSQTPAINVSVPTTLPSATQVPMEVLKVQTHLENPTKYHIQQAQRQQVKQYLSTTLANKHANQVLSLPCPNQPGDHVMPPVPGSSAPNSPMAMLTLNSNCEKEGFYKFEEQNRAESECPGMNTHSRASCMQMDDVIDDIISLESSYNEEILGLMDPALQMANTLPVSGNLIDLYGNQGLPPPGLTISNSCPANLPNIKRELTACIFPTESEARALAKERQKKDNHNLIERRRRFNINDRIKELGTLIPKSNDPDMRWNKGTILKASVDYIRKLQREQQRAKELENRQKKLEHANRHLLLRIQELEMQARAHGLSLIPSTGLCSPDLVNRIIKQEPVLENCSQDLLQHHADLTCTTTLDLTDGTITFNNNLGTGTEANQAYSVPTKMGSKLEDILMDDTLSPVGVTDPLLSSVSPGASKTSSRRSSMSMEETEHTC

In order of falling inhibition:
1. N#Cc1ccc(OCC(=O)Nc2nc(-c3ccccn3)cs2)cc1  22.3%
2. CC(C)(C)n1nnnc1C(c1ccc2ncccc2c1)N1CCSCC1 (stereo unspecified)  20.3%
3. CC(c1ccccn1)N(CCN(C)C)C(=S)Nc1ccccc1F (stereo unspecified)  19.9%
4. CC(C)(C)NCC(=O)Nc1c2c(nc3ccccc13)N(Cc1ccccc1)CC2  18.3%
5. CCCCC(=O)NCc1ccc(F)cc1  17.4%
6. O=C(CNCc1ccc(F)cc1)Nc1ccc(N2CCCC2)cc1  17.1%
7. Cc1ccc(C)n1C(Cc1ccccc1)C(=O)O (stereo unspecified)  17%
8. COc1cc(CN2CCN(Cc3ccco3)CC2)c([N+](=O)[O-])cc1OC  16.3%
9. O=c1c2ccccc2ncn1CCCCOc1ccccc1F  15.3%
10. O=[N+]([O-])c1ccccc1CN1CCN(Cc2cccnc2)CC1  14.6%
11. Cc1nc2sc(C(c3ccccc3Cl)N3CCC4(CC3)OCCO4)c(O)n2n1 (stereo unspecified)  13.8%
12. COc1ccc(CN2CCC(C(=O)N3CCN(Cc4ccccc4)CC3)CC2)cc1  13.8%
13. Fc1cccc(Cl)c1Cn1nnc(-c2ccncc2)n1  13.6%
14. c1ccc(-n2cc(CN3CCOCC3)c(-c3ccc4c(c3)OCCO4)n2)cc1  13.2%
15. Fc1cccc(CN2CCN(C3CCC(c4ccccc4)CC3)CC2)c1 (stereo unspecified)  11.2%
16. O=C(CN1CCN(CC(=O)c2ccco2)CC1)Nc1ccc(Cl)c(Cl)c1  10.7%
17. CCOc1ccc(OCCCCNCCO)cc1  10.6%
18. CCCS(=O)(=O)N1CCN(C(C)C)CC1  10.5%
19. COCCCN1C(=O)c2cccc3c(C(=O)c4ccccc4)ccc(c23)C1=O  10.4%
20. CN1CCC(N2CCN(c3ccccc3Cl)CC2)CC1  10.4%
21. COc1ccc(C(CNCc2cc(=O)oc3cc4c(cc23)CCC4)N2CCOCC2)cc1 (stereo unspecified)  10.3%
22. O=C(OCCN1CCOCC1)c1c(Cl)nc2sccn12  9.99%
23. CCN1CCN(CCOc2ccc(-c3ccccc3)cc2)CC1  9.66%
24. COc1cc(CN2CCN(Cc3ccccc3Cl)CC2)cc(OC)c1OC  9.37%
25. CN(CCc1ccccn1)Cc1cccnc1  8.93%
26. COc1ccc(CN2CCN(Cc3cccc(Br)c3)CC2)c(OC)c1  8.87%
27. COc1ccc(Cn2nnc(C(=O)Nc3cccc(Cl)c3)c2N)cc1  8.84%
28. CC1CCCCC1NC(=O)CSc1nnc(-c2ccncc2)n1CCCN(C)C (stereo unspecified)  8.82%
29. COc1cccc(CN2CCC(C(=O)NCCc3ccccc3)CC2)c1  8.72%
30. COc1ccc(Br)cc1CN1CCN(C(=O)c2cccnc2)CC1  8.4%
31. Cc1ccc(C(C)C)c(OCC#CCN2CCNCC2)c1  7.61%
32. COc1ccc(OC)c(CN2CCN(Cc3ccc(Cl)cc3)CC2)c1  7.55%
33. COc1ccc(C(=O)COC(=O)CNS(=O)(=O)/C=C/c2ccc(C)cc2)cc1OC  7.42%
34. Cc1cccc(NC(=O)CNCCN2CCCCC2)c1C  7.31%
35. CCCS(=O)(=O)N1CCN(Cc2ccccc2Br)CC1  7.16%
36. CSc1ccc(CN2CCN(Cc3cccc(Oc4ccccc4)c3)CC2)cc1  6.75%
37. Cc1ccccc1NC(=O)NCCOc1cc(N2CCCC2)ncn1  6.75%
38. COc1cccc(OC)c1C(=O)N1CCN(Cc2ccccc2F)CC1  6.68%
39. COc1cc(CN2CCN(Cc3cccnc3)CC2)cc(OC)c1OC  6.15%
40. Cc1cccnc1NC(=O)CSc1nnc(COc2ccc(C(C)C)cc2)n1C  5.99%
41. CCOc1ccc(CN2CCCN(C)CC2)cc1  5.9%
42. Cc1ccc(OCCCCNCCN2CCOCC2)c(Br)c1  5.77%
43. CC(NCCCN1CCOCC1)C(=O)Nc1ccccc1 (stereo unspecified)  5.64%
44. Fc1ccc(CN2CCN(C3CCCC3)CC2)cc1  5.12%
45. CCCS(=O)(=O)N1CCN(Cc2cccc(Cl)c2)CC1  4.65%
46. O=[N+]([O-])c1ccccc1S(=O)(=O)N1CCN(C2Cc3ccccc3C2)CC1  4.35%
47. COc1ccc(OCCCC(=O)Oc2ccc(OC)cc2)cc1  4.29%
48. O=S(=O)(c1ccc(F)cc1)N1CCN(Cc2ccccc2C(F)(F)F)CC1  3.94%
49. N#Cc1ccc(/C=N/NC(=O)c2cc([N+](=O)[O-])cc([N+](=O)[O-])c2)cc1  3.87%
50. COc1ccc(C(=O)N2CCN(Cc3ccccc3C(F)(F)F)CC2)cc1OC  3.61%
51. CC(C)CO/N=C1\C[C@@H](O)[C@@H](O)[C@@H]2[C@@H]3C(=O)N([C@@H](C)c4ccccc4)C(=O)[C@@H]3CC[C@@H]12  3.51%
52. COc1ccc(CN2CCN(C3CCC(C)CC3)CC2)c(OC)c1OC (stereo unspecified)  2.96%
53. c1cncc(CCNc2ccc3ncc(-c4cc5ccccc5o4)n3n2)c1  2.68%
54. Cc1cc(NC(=O)CNCCCN(C)C)no1  2.39%
55. CCN1CCN(CC(=O)N/N=C/c2cccc(Cl)c2)CC1  2.25%
56. CCN1CCN(CCOCCOc2ccccc2OCc2ccccc2)CC1  2.12%
57. CCOc1cccc(C2C(C(=O)OCCOc3ccccc3)=C(C)NC3=C2C(=O)CCC3)c1 (stereo unspecified)  2.03%
58. COc1ccc(CN2CCN(Cc3cc(OC)c(OC)c(OC)c3)CC2)cc1  1.87%
59. COC(=O)C(C)CN1CCN(Cc2ccc3c(c2)OCO3)CC1 (stereo unspecified)  1.84%
60. COc1cccc(CN2CCN(Cc3ccc(C(F)(F)F)cc3)CC2)c1OC  1.8%
61. CCc1cccc(OCCOCCn2ccnc2)c1  0.99%
62. CCN(CC(=O)NCc1ccc(Cl)cc1)Cn1nnc2ccccc21  0.75%
63. C=CCNC(=O)c1sc(=S)n(CC)c1N  0.63%
64. CC(=O)c1cccc(N2C(=O)c3cccnc3C2=O)c1  0.46%
65. O=C(O)C1C2C=CC(O2)C1C(=O)Nc1nccs1 (stereo unspecified)  -0.18%
66. CN1CCN(CCC(=O)N/N=C/c2ccsc2)CC1  -0.75%
67. C=CCc1cc(C)ccc1OCCCn1ccnc1  -1.07%
68. CCS(=O)(=O)N1CCN(C2CCCCC2C)CC1 (stereo unspecified)  -1.17%
69. COc1ccc(CN2CCN(Cc3ccccc3C)CC2)c(OC)c1OC  -1.26%
70. COc1ccc(CN2CCN(Cc3cc(OC)ccc3OC)CC2)cc1  -1.47%
71. COc1ccccc1CN1CC(C)OC(C)C1 (stereo unspecified)  -2.69%
72. CCN(CC)C(=O)C1CCCN(Cc2cccc(Cl)c2)C1 (stereo unspecified)  -2.94%
73. COc1cc(Nc2ncnc3c2nc(N2CCOCC2)n3C(C)C)cc(OC)c1OC  -3.35%
74. Cc1cccc(OCCN2CCNCC2)c1C  -3.54%
75. CCN(Cc1ccccc1)Cc1ccc([N+](=O)[O-])cc1  -4.11%
76. COc1ccc(C(=O)NCCN2CCN(c3nc4c(C)c(C)ccc4s3)CC2)cc1  -5.73%
77. CC1CCC2C(=O)N(c3ccc(I)cc3)C(=O)C2C1 (stereo unspecified)  -5.9%
78. CCC(C)c1ccccc1NC(=O)CN(C)CC(=O)Nc1ccccc1SC (stereo unspecified)  -6.92%
79. CCC(C)NCCOCCOc1cc(C)cc(C)c1C (stereo unspecified)  -6.95%
80. CCc1ccc(OCCCCn2ccnc2)cc1  -7.12%
81. CN(CCC(=O)O)Cc1cccc(Cl)c1  -8.04%
82. COC(=O)c1sc(NC(=O)c2ccccc2C)c(C#N)c1C  -8.1%
83. COc1ccc(NC(=O)c2cc3n(n2)C(C(F)(F)F)CC(c2ccc(OC)c(OC)c2)N3)cc1OC (stereo unspecified)  -8.79%
84. CCN(CCN(C)C)Cc1c(Cl)cccc1Cl  -9.82%
85. COc1cccc(-c2ncnn2-c2sc3c(c2C#N)CCCCC3)c1  -10.4%
86. O=C(NN1C(=O)c2ccccc2C1=O)c1cccc(F)c1  -16%
87. CC(=O)NS(=O)(=O)c1ccc(-c2ccc(C=C(C#N)C#N)o2)cc1  -19.5%
88. COc1ccc(CN2CCCC(C(=O)N3CCCCC3)C2)cc1 (stereo unspecified)  -32.4%

With `N#Cc1nc(COc2cccc(Cl)c2)oc1NCCCn1ccnc1` the inhibition was 43.8% (active).
`CCN(CC)CCN1COc2c(cc(Cl)c3cccnc23)C1` was tested, and the inhibition was 107% (active).
With `COc1ccc2c(c1)CC(c1nc(Nc3ccc4cnccc4c3)c3ccccc3n1)CO2` (stereo unspecified) the inhibition was 58.2% (active).
With `CCN(C(=O)Cc1nc(N)n[nH]1)C1(C(=O)Nc2ccc(C)cc2)CCCCC1` the inhibition was 81.1% (active).
For `CCN(C(=O)Cc1nc(N)n[nH]1)C1(C(=O)Nc2ccccc2)CCCCC1`, the inhibition was 105% (active).
`COc1cc(N2CCOCC2)ccc1Nc1cc(Nc2ccccc2-n2cccn2)c(C(F)(F)F)cn1` was tested, and the inhibition was 31.5% (active).
For `CN(C)c1cccc(Nc2ccc(-c3cccc(C=O)c3)cn2)c1`, the inhibition was 65.7% (active).
With `O=C(Cc1cccs1)N/N=C\C=C\c1ccco1` the inhibition was 79.7% (active).
In the case of `C/C(N)=C(/C#N)C(=O)COC(=O)c1c2c(nc3ccccc13)/C(=C/c1ccco1)CC2`, the inhibition is reported as 90.7% (active).
With `Cc1cc(NC(=O)CSc2ccc(-c3ccccn3)nn2)no1` the inhibition was 49% (active).
For `CC[C@@H]1NC(=O)[C@H]2CN(C(=O)NCc3ccccc3)CCN2C1=O`, the inhibition was 73.6% (active).
For `C[C@@H](OCc1ccccc1)[C@@H]1NC(=O)[C@H]2CN(C(=O)Nc3cccc(F)c3)CCN2C1=O`, the inhibition was 68.9% (active).
In the case of `Cc1n[nH]c(=O)nc1N/N=C/c1cccs1`, the inhibition is reported as 35.1% (active).

From PubChem BioAssay AID1259372 (The Scripps Research Institute Molecular Screening Center, 2018)
